In PubChem BioAssay (NCI):
Compounds without any hit were thinned out: in the full panel of roughly 83,000, 20% have a hit.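 The endpoint reported here, percent growth, reads 100 for growth as untreated, 0 for no net growth and -100 for all cells dead.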 Unmarked numbers belong to inactive results. Calls of active or inactive are those of the source. The calls were made as follows: active = growth percent below 10; inactive = the rest.

Key:
Test in all cases: NCI-60 one-dose screen, 48 h (100 = growth as untreated, 0 = no growth, -100 = all killed)
Settings in all cases: 10 µM unless noted
SK-MEL-2 melanoma = test system: SK-MEL-2 melanoma
EKVX NSCLC = test system: EKVX NSCLC
SN12C renal = test system: SN12C renal
UO-31 renal = test system: UO-31 renal
TK-10 renal = test system: TK-10 renal
ACHN renal = test system: ACHN renal
A498 renal = test system: A498 renal
CCRF-CEM leukemia = test system: CCRF-CEM leukemia
MOLT-4 leukemia = test system: MOLT-4 leukemia
SR leukemia = test system: SR leukemia
RPMI-8226 leukemia = test system: RPMI-8226 leukemia
OVCAR-8 ovarian = test system: OVCAR-8 ovarian
OVCAR-5 ovarian = test system: OVCAR-5 ovarian
OVCAR-4 ovarian = test system: OVCAR-4 ovarian
SK-OV-3 ovarian = test system: SK-OV-3 ovarian
IGROV1 ovarian = test system: IGROV1 ovarian
OVCAR-3 ovarian = test system: OVCAR-3 ovarian
HS 578T breast = test system: HS 578T breast
NCI/ADR-RES ovarian = test system: NCI/ADR-RES ovarian
CAKI-1 renal = test system: CAKI-1 renal

Compound	growth (SK-MEL-2 melanoma)	growth (EKVX NSCLC)	growth (SN12C renal)	growth (UO-31 renal)	growth (TK-10 renal)	growth (ACHN renal)	growth (A498 renal)	growth (CCRF-CEM leukemia)	growth (MOLT-4 leukemia)	growth (SR leukemia)	growth (RPMI-8226 leukemia)	growth (OVCAR-8 ovarian)	growth (OVCAR-5 ovarian)	growth (OVCAR-4 ovarian)	growth (SK-OV-3 ovarian) [%]	growth (IGROV1 ovarian)	growth (OVCAR-3 ovarian)	growth (HS 578T breast)	growth (NCI/ADR-RES ovarian)	growth (CAKI-1 renal)
C=C1C(=O)O[C@H]2[C@H]1CC/C(COC(=O)CCCCCC(=O)OC/C1=C/CC[C@@]3(C)O[C@H]3[C@H]3OC(=O)C(=C)[C@@H]3CC1)=C\CC[C@@]1(C)O[C@@H]21	55.7%	19.9%	0.951% (active)	-32.1% (active)	7.18% (active)	-25.7% (active)	90.5%	4.16% (active)	0.768% (active)	3.39% (active)	1.08% (active)	12.2%	51.2%	37.2%	94.6	7.45% (active)	1.8% (active)	18.7%	46.9%	
COc1ccc(C2CC(n3nnnc3-c3ccccc3)=NN2)cc1 (stereo unspecified)	69.3%	66.2%	78.1%	35.3%	82.6%	42.1%		39.6%	50.3%		62.5%	61.6%	66.4%			64.8%	75.1%	99%		8.64% (active)
CC(O)/C=C/C=C/C(O)CC/C=C/C(=O)NCC(C)(C)O (stereo unspecified)	81.9%	107%	99.2%	78.4%	109%	106%	99.7%	95%	76.2%	66.4%	100%	93.3%	113%	106%	111	117%	115%	99.8%		
Clc1nc(Nc2ccccc2)nc(Nc2ccccc2)n1	106%	106%	95.9%	-80.6% (active)	122%	98.9%		91.7%	86.3%	45.8%	82.8%	112%	101%	86.1%	96.5	91.9%	103%	121%	94.6%	
O=S(=O)(O)c1cc(O)c2c(N=Nc3ccc(Nc4ccccc4)c4c(S(=O)(=O)O)cccc34)cc(S(=O)(=O)O)cc2c1	99.7%	103%	99.2%	74.3%	106%	98.5%		108%	110%	111%	109%	97%	105%	113%	104		107%	101%	102%	
Cn1/c(=N/NC(N)=S)ccc2ccccc21	117%	78.1%	91.3%	62.7%	113%	95.2%		63.9%	48.5%		78.2%	74.6%	99%	93.3%	107	44.7%	44.1%	103%	77%	
COc1ccc2nc(N=Nc3c(O)ccc4ccccc34)sc2c1	59.3%	17.8%	50.4%	20.7%	69.1%	17.2%	79%	31.3%	19.9%	16.6%	38.1%	24.3%	55.3%	28.3%	38.2	22.4%	34.9%	83%	9.35% (active)	
Cc1ccc(-c2csc(/N=C3\C(=O)Nc4ccccc43)n2)cc1	-51.2% (active)	33.6%	23.4%	42%	8.33% (active)	36.7%	5.79% (active)	6.64% (active)	-19.5% (active)	-30.2% (active)	-20.2% (active)	16.3%	60.8%	36%	32.4	25.3%	-10.7% (active)	31.2%	81%	
C=C1C(=O)O[C@H]2[C@H]1CC/C(COC(=O)/C=C/c1c[nH]c3ccccc13)=C\CC[C@@]1(C)O[C@@H]21	-83.7% (active)	-41.4% (active)	-54% (active)	-100% (active)	-99.2% (active)	-100% (active)	-98.8% (active)	2.46% (active)	5.13% (active)	-19.7% (active)	-34.3% (active)	-34.4% (active)	-42.1% (active)	-91.9% (active)	50.8	-69.7% (active)	-91.5% (active)	-6.76% (active)	-26.9% (active)	
O=c1nc2n(nc1/C=C/c1ccco1)CC(c1ccc(Cl)cc1)=NN2	30.3%	72.1%	136%	64%	104%	122%	107%	98%	84.2%	45%		67.9%	122%	95.3%	93	8.48% (active)	109%	116%	100%	
COc1ccc2c(/C=C3/C(=O)NC(=S)NC3C)cc(=O)oc2c1 (stereo unspecified)	86.8%	101%	97.7%	88.3%	93.5%	108%	91.5%	93.2%	90.5%	96.6%	117%	91.6%	94.1%	100%	100	96.2%	101%	100%	99%	
COC(=O)CCCCCCCCC1(C)C=CC(C(C)O)=CC1 (stereo unspecified)	104%	102%	103%	100%	92.2%	114%	96.1%	99.7%	97.8%	89.8%	103%	105%	120%	110%	110	99.7%	111%	117%	102%	
C=C1C(=O)O[C@H]2[C@H]1CC/C(COC(=O)CCCc1c[nH]c3ccccc13)=C\CC[C@@]1(C)O[C@@H]21	88.4%	74.3%	54.8%	58.5%	94.7%	59.5%	103%	1.43% (active)	3.73% (active)	1.59% (active)	-17.6% (active)	66.3%	94.7%	65.8%	98.2	45.8%		74%	72.2%	
COc1ccccc1-c1c(-c2ccc(Cl)cc2)c2cc3c(cc2[nH]c1=O)OCCO3	80.5%	53.6%	85.4%	61.9%	86%	70.5%	86.8%	41.7%	3.15% (active)	45.8%	-57.2% (active)	68.5%	91.1%	68.5%	101	77%	64.5%		72.3%	
Cc1nccc2c3ccc(OCc4cn(-c5ccc(Cl)cc5)nn4)cc3n(CCCc3ccccc3)c12	90.8%	66.3%	6.96% (active)	-87.1% (active)	-16.1% (active)	-20.4% (active)	87.5%	2.43% (active)	18.2%	-34.1% (active)	7.63% (active)	-33.2% (active)	43.4%	-51.1% (active)	53.2	34%	26.6%	-35.7% (active)	-44.1% (active)	
[2H]C1([2H])NC([2H])([2H])C([2H])([2H])N(c2ccc(Nc3ncc4cc(C(=O)N(C)C)n(C5CCCC5)c4n3)nc2)C1([2H])[2H]	94.3%	65.2%	74.9%	61.2%	43%	57.4%	66.5%	54.1%	8.74% (active)	39.8%	34.8%	85.2%	39.8%	92.7%	58.3	73.4%	107%	71.2%	104%	
